# Screening results: PubChem, National Center for Advancing Translational Sciences (NCATS)
# IL1B secr inh – inhibitors of inflammasome signaling (IL-1 beta secretion); actives 4.7% (n = 360,000); AID 743279; activity change, % at 57.5 µM; THP-1 LPS/ATP IL-1B secretion, AlphaLISA, 16 h; stronger effect = lower value; in the data active means activity change below about -50%; inconclusive means mostly about -30% to -49%; further: on the % scale 0 is the no-effect control and ±100 the full control effect
#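 THP-1 cells pretreated 1 hr with compounds (up to 57.5 uM final), then stimulated with LPS (250 ng/mL final) plus ATP (1.25 mM final); secreted IL-1B measured by AlphaLISA after 16 hr, decreased signal indicating inhibition.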
# TDP1 block – blocks human tyrosyl-DNA phosphodiesterase 1; Q9NUW8; recombinant TDP1, AlphaScreen DNA substrate cleavage; Potency, µM (titrated, usually from 130 µM), inactives show at the top dose activity change, negative = inhibition, hits mostly inhibitors; actives 0.28% (n = 350,000); further: potency means the concentration at half of the fitted maximal effect; on the % scale 0 is the no-effect control and ±100 the full control effect; nearly all actives have a fitted effect of over 40% in size
# Target sequence (Q9NUW8 whole entry, looked up): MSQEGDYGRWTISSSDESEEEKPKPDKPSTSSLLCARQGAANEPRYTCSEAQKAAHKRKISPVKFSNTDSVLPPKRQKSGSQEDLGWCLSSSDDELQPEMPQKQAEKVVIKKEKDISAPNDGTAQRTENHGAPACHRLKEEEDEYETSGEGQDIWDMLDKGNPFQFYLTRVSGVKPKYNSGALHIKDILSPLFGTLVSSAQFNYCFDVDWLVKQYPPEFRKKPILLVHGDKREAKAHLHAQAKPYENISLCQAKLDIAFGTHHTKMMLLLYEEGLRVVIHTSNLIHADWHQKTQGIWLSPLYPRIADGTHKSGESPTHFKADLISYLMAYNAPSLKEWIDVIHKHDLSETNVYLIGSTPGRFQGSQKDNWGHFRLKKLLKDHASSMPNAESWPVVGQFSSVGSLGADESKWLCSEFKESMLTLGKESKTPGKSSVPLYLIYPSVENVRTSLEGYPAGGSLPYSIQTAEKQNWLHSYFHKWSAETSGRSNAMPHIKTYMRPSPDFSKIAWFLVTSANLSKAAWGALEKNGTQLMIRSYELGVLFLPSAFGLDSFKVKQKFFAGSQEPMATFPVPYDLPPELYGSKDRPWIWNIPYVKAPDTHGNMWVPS
#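 Recombinant E. coli-expressed Tdp1 (1 nM) preincubated with compound 15 min at RT, then 5'-biotin/3'-phosphotyrosine-FITC DNA substrate (15 nM) added for 5 min. AlphaScreen beads (10 ug/ml) added, 10 min RT; tyrosine-FITC cleavage read as signal loss.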
# TDP1 cell CPT – DT40-hTDP1 cell growth loss with CPT; AID 686979; chicken DT40 Tdp1-/-;hTDP1 cells + 20 nM CPT, ATP luminescence, 48 h; actives 12% (n = 420,000); Potency, µM (doses to about 46.2 µM), inactives show at the highest dose activity change, negative = growth inhibition, actives largely listed as inhibitors; further: potency means the concentration at half of the fitted maximal effect; on the % scale 0 is the no-effect control and ±100 the full control effect; nearly all actives have a fitted effect of over 55% in size
#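 Cell growth measured by CellTiter-Glo luminescence after a minimum 48 h, 37 C compound exposure with 20 nM CPT in Tdp1-knockout DT40 cells stably expressing hTDP1, seeded 400/well; qHTS titration format.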
# HepG2 viability – kills HepG2 cells in TGF-b inhibitor counter-screen; HepG2 CAGA-GFP viability, ATP luminescence, 18 h; Potency, µM (doses to about 46.1 µM), for inactives: top-dose activity change, negative = cytotoxicity, actives largely listed as cytotoxic; actives 0.76% (n = 410,000); further: potency means the concentration at half of the fitted maximal effect
#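 CellTiter-Glo luminescence gave cytotoxicity after 18 hours at 37 degrees C. The cells were HepG2 CAGA-GFP in 1% FBS DMEM, stimulated with 500 pg/mL TGF-beta after compound addition. %Activity was normalised to no-cell wells (complete cell-killing) and DMSO (no toxicity), and curves were fitted and classified.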
# TGFb inhibitor – blocks TGF-b signaling | HepG2 CAGA-GFP TGF-b/SMAD3 reporter, GFP fluorescence, 18 h; TGF-beta stimulated, 500 pg/mL final | Potency, µM (top dose mostly 46.1 µM), inactives show top-dose activity, negative = inhibition, most hits filed as inhibitors | actives 1.2% (n = 410,000) | AID 588855; further: potency means the concentration at half of the fitted maximal effect; on the % scale 0 is the no-effect control and ±100 the full control effect; nearly all actives have a fitted effect of over 65% in size
#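 TGF-beta reporter screen: HEPG2 CAGA-GFP, 1% FBS, 500 pg/mL TGF-beta final, 18 h; per-cell GFP summed per well; curves fitted and categorized by class.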
# DT40 TDP1 no CPT – qHTS for Inhibitors of human tyrosyl-DNA phosphodiesterase 1 (TDP1): qHTS in cells in absence of CPT | DT40 Tdp1-/- hTDP1 cells, no CPT, ATP luminescence, 48 h | Potency, µM (doses to about 46.2 µM), inactives show at the top dose activity change, negative = growth inhibition, hits mostly inhibitors | actives 15% (n = 420,000); further: potency means the concentration at half of the fitted maximal effect; on the % scale 0 is the no-effect control and ±100 the full control effect; nearly all actives have a fitted effect of over 55% in size
#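 Chicken DT40 Tdp1-/- cells stably complemented with human TDP1 were seeded at 400 cells/well with DMSO in place of 20 nM camptothecin. After compound pinning, cells grew at least 48 hr at 37 °C; viability read by CellTiter-Glo luminescence.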
# The depositor's hits bear a star; i = inactive; ? = inconclusive; / = no result shown; [ ] = another dose, or the depositor's remark. Only some compounds are listed: those with a hit (about 18% of all), similar ones and a draw of the others. Unless noted, the call rests on the fitted dose curve; in most records, active means well fitted curve in the direction sought with a large enough effect; inconclusive means small, poorly fitted or top-dose-only effect, or another doubt; inactive means no such curve, though single readings can be large; an effect the other way counts as inactive or inconclusive.
SMILES,IL1B secr inh,TDP1 block,TDP1 cell CPT,HepG2 viability,TGFb inhibitor,DT40 TDP1 no CPT
COC(=O)N/N=C\c1ccccc1OC/C=C/c1ccccc1,-65*,4%[56.1 µM],?,-10%,-3%,?
COc1ccc(Cn2c(C)cc3c(c2=O)C(c2cccs2)C(C#N)=C(N)O3)cc1OC (configuration not stated),6,1%,-11%,-22%,14%,-7%
CCc1ccccc1OCC(=O)Nc1cc(S(=O)(=O)N(CC)CC)ccc1N1CCOCC1,0,0%,21µM*,-6%,-1%,16µM*
Cc1cc(S(=O)(=O)NC2CCCC2)ccc1F,13,4%,-13%,-13%,-8%,?
OC1CN=C2C=CC=CN2C1 (configuration not stated),1,-6%,-4%,6%,-9%,-1%
CCc1cccc(C)c1NS(=O)(=O)c1c(C(=O)N2CCCCCC2)c(C)n(C)c1C,/,8%,?,-21%,-7%,?
Cc1cc(C(=O)N/N=C\c2cc(C(C)(C)C)ccc2O)n[nH]1,198,7%,21µM*,-28%,-22%,3.3µM*
Cc1ccccc1C(=O)Nc1sc2c(c1C(=O)N1CCCCC1)CCC(C)C2 (configuration not stated),/,/,18µM*,-21%,-14%,?
CCCCNC(=S)N(C)/N=C/c1ccc(OCC(=O)Nc2ccc(OC)cc2)c(OC)c1,?,1%,23µM*,-10%,5%,?
Cc1[nH]n(-c2ccc([N+](=O)[O-])cc2)c(=O)c1/C=N/N1CCOCC1,0,5%,12µM*,1.4µM*,2%,?
O=[N+]([O-])c1cccc(-c2ccc(/C=N/NC(=S)Nc3cccc(F)c3)o2)c1,0,/,0%,0%,-12%,18µM*
CCOC(=O)C1=C(O)/C(=C\c2ccc(OC)c(OC)c2)N=C1C,10,-3%,-22%,2%,14%,2%
Cc1cc(C)c(C)c(S(=O)(=O)NCc2ccc(C(=O)N3CCN(C)CC3)cc2)c1C,18,8%,-29%,-5%,1%,-11%
Cc1ccc(C(=O)/C=C/c2cn(CC(O)CN3CCc4ccccc43)c3ccccc23)cc1 (configuration not stated),/,8%,?,-10%,?,?
COc1ccc(-c2cc3c(c4c2ccn4C)C2CCC3C2)cc1OC (configuration not stated),-23,/,?,-26%,?,26µM*
COC(=O)c1nn(-c2nc(-c3cccc(OC)c3)cc(C(F)(F)F)n2)cc1[N+](=O)[O-],39,2%,-3%,-2%,3%,-30%
CCc1cccc(C)c1NC(=O)CC1Oc2ccc(C)cc2NC1=O (configuration not stated),28,0%,-4%,2%,?,4%
CCOC(=O)C1=C(O)/C(=C/c2cc(OC)c(OC)c(OC)c2)SC1=Nc1ccc(OC)cc1,-10,4%,?,0%,-3%,21µM*
CCN(CC)S(=O)(=O)c1ccc2c(c1)N(CC(=O)Nc1ccccc1F)C(=O)C1CCCN21 (configuration not stated),/,-8%,-21%,-5%,/,?
NC1=Nc2cccc3cccc1c23,-65*,7%,?,-2%,-22%,16µM*
COc1ccc(-c2nc3sc(CCNC(=O)Cc4ccc(F)cc4)c(C)n3n2)cc1,/,5%,16µM*,-4%,?,16µM*
O=[N+]([O-])c1ccc2c(OCc3nnc(-c4ccccc4Br)o3)ncnc2c1,38,0%,?,-18%,-11%,13µM*
O=C(NNS(=O)(=O)c1ccc([N+](=O)[O-])cc1)c1cnn(-c2ccccc2)c1-n1cccc1,6,0%,0.46µM*,-2%,-15%,0.46µM*
CCOC(=O)c1cnc(SC)nc1Oc1cccc(NC(=O)c2ccc(Cl)cc2)c1,1,-5%,?,42%,0%,23µM*
COc1ccc(N(CC(=O)Nc2ccccc2F)S(=O)(=O)c2ccc(C)c([N+](=O)[O-])c2)cc1,-9,-3%,?,-1%,0%,23µM*
SMILES,IL1B secr inh,TDP1 block,TDP1 cell CPT,HepG2 viability,TGFb inhibitor,DT40 TDP1 no CPT
NC(=O)c1cccc(C[C@H](C(=O)O)N2C(=O)c3ccc(C(=O)O)cc3C2=O)c1,/,4%,/,/,/,/
CC1CCc2cc(F)ccc2N1C(=O)c1cc2nc(-c3ccco3)cc(C(F)(F)F)n2n1 (configuration not stated),-4,2%,?,-22%,-14%,?
S=C1SCN(Cc2cccs2)CN1Cc1cccs1,0,/,?,-85%,13µM*,23µM*
Cc1nc2c(OCc3cc(Cl)cc(Cl)c3)cccn2c1N(C)C(=O)CCC1CCCC1,-67*,/,?,-84%,?,?
Cc1c(C(=O)Nc2ccncc2)sc2nc(-c3ccccc3)cn12,19,-13%,18µM*,-23%,?,10µM*
Cc1ccc(CNC(=O)C2CCN(S(=O)(=O)c3ccc4c(c3)CC(C)N4C(=O)C3CCC3)CC2)o1 (configuration not stated),-26,9%,?,-25%,-28%,29µM*
COC(=O)CCNC(=O)NC(CCC(C)C)c1c(-n2cccc2)sc2c1CCN(C)C2 (configuration not stated),/,4%,?,-2%,-18%,?
COc1ccc(C(=O)c2c3ccc(OC)cc3[n+]([O-])n2Cc2ccc(C(N)=O)cc2)cc1,-1,3%,?,-4%,2%,?
COC(=O)c1c(OCC2CCCN(C)C2)cc(=O)n2c1CCN(Cc1ccc(OC)c(O)c1)CC2 (configuration not stated),/,/,20%,/,/,-21%
Cc1ccc(-n2cc(CNC(C)c3cnn(C)c3)c(-c3ccc(F)cc3)n2)cc1 (configuration not stated),-1,0%,18µM*,7%,-23%,21µM*
C[C@@H](NS(=O)(=O)c1cc(Cl)ccc1F)[C@H](O)c1ccccc1,24,/,2%,-4%,-1%,-8%
